KDM5B inh: inhibitors of human KDM5B histone demethylase; KDM5B demethylase, FDH-coupled NADH fluorescence (FDH is formaldehyde dehydrogenase); Potency, µM (series often up to 57.7 µM), usual class: inhibitors; hit rate 2.6% among 220,000; active means well fitted inhibition curve with a large enough effect; further: nearly all actives have a fitted effect of over 70% in size
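Compound dilutions met 200 nM (final) KDM5BΔAP for 10 min at room temperature before substrate addition. The substrate mix held 12.5 µM H3K4me3 with cofactors 25 µM α-ketoglutarate and 50 µM Fe²⁺. NADH signal gain over 30 min defined activity.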
Numbers stand for hits; n = inactive. Many of the other results were omitted from the sample, so hits are more common in it than they were.

SMILES | KDM5B inh
CCOc1ncccc1CNC(=O)c1cc2cc(C)ccc2nc1C | n
O=C(C1CCCCC1)N1CCCC2(CC(c3cccc(C(F)(F)F)c3)=NO2)C1 (centres undefined) | n
O=C(NCc1c[nH]c2ncccc12)c1ccc2ccccc2n1 | n
COc1ccc(C(=O)Cn2c(=O)oc3cc(S(=O)(=O)N4CCOCC4)ccc32)cc1F | n
N#Cc1ccc(CN2CC3(C2)NC(=O)c2ccccc2O3)cc1 | n
O=C(CC1CCCC1)NCCC1CCN(C(=O)NC2CCCCC2)CC1 | n
CN1Cc2nc(-c3cc(F)cc(F)c3)ccc2OCC1=O | n
COc1ccnc(-c2nnc3ccc(Nc4cc(OC)c(OC)c(OC)c4)nn23)c1 | n
CCN(CC(=O)NCc1ccc(F)cc1)C(=O)c1ccc(C)o1 | n
COc1ncccc1-c1ccnc(-c2nnc(C)n2Cc2ccccc2)c1 | 28µM
CCc1c(C)sc2c1c1nc(-c3cccnc3)nn1c(=O)n2CC(=O)N1CCOCC1 | n
COc1cccc(CCC(=O)N2CCCC(c3[nH]ccc3C(N)=O)C2)c1 (centres undefined) | n
COc1ccc(C(=O)N[C@H]2CC[C@]3(C)CCC([C@H](C)C(=O)N4CCCC4)[C@H](O)[C@H]3[C@@H]2C)cc1 (some centres undefined) | n
COc1ccc(Oc2coc3cc(OCc4ccccc4C)ccc3c2=O)cc1 | n
CNC(=O)NC(=O)CCN1CCOC(c2cccc(Br)c2)C1 (centres undefined) | n
CN(C)C(=O)c1cc(C(C)(C)C)c2cccn2n1 | n
Cc1ncoc1C(=O)N1CCC2(CCCN(C3CCOCC3)C2=O)C1 (centres undefined) | n
CN(C)c1ncc2c(n1)C(C)(C(=O)Nc1cccc(F)c1)CCC2 (centres undefined) | 32µM
O=C(C[C@@H]1CCNC[C@@H]1Cc1cc(CC2CCCCC2)on1)NCc1ccccc1 | n
CCn1c2c(c(=O)[nH]c1=O)C(c1cccc(F)c1)C1=C(COC1=O)N2 (centres undefined) | n
COCc1cc(=O)n(CC(=O)Nc2cccc(Br)c2)c(N2CCOCC2)n1 | 28µM
COc1ncccc1-c1cnc2[nH]cc(CC(=O)Nc3cc(C)nn3C)c2c1 | 40µM
Cc1ccc([N+](=O)[O-])c(NC(=O)COc2ncnc3ccccc23)c1C | n
Cc1noc(-c2ccn3c(CNC(=O)c4ccco4)nnc3c2)n1 | 28µM
COc1ccccc1-c1nnc([C@H]2CCN(CC3CCCCC3)C2)o1 | 35µM
SMILES | KDM5B inh
O=C1CCSc2c1cccc2C(=O)NCC1CCN(Cc2ccc(F)cc2)CC1 | n
O=C(CC1CCCC1)N1CCCC(c2noc(COc3ccccc3F)n2)C1 (centres undefined) | n
O=C(N1CCC(c2ccccc2)CC1)C1(c2ccc(Cl)cc2)CCOCC1 | n
O=[S+]1([O-])NCC2(CCN(Cc3cccnc3)CC2)Oc2ncccc21 | n
c1cc2c3c(cccc3c1)/C(=N/OCC1CO1)C2 (centres undefined) | n
COc1ccccc1C(=O)N1CCC2(CC1)OC(=O)N(Cc1ccccc1C#N)C2(C)c1ccccc1 (centres undefined) | n
COCc1cc(=O)n(CC(=O)Nc2ccc(Br)cc2)c(N2CCOCC2)n1 | n
COc1ccc(N2CC3CCC(C2)N3Cc2cccc(-c3cccnc3)c2)cc1 | n
COCc1ccc2c(c1)c(OC(C)(C)C(=O)NCc1cnccn1)nn2Cc1cccc(OC)c1 | n
Cc1cc(Cl)ccc1NC(=O)CCNC(=O)CCC(=O)c1cccs1 | n
CC(C)OC(=O)N1CCC(COc2ccc3c(cnn3CC[S+](C)(=O)[O-])c2)CC1 | n
COc1ccc(-c2ccc3c(n2)CN(CCOc2ccccc2)C(=O)CO3)cc1 | 12.6µM
c1ccc(-c2nc(CN3CCCC3c3ccsc3)co2)cc1 (centres undefined) | n
CC(=O)NC(C(=O)Nc1ccc(SC2CCCC2)cc1)C(C)C (centres undefined) | n
COCC(=O)N(C1CCOCC1)C1CCN(Cc2cccnc2)CC1 | n
CN(C)c1nccnc1OC1CCN(S(=O)(=O)c2ccccc2)C1 (centres undefined) | n
COCCN1CCC2(CCC1=O)CN(C(=O)NC(C)C)CCN2C (centres undefined) | n
O=C(c1c[nH]c2ccccc12)C(NCc1ccccc1)c1ccccc1 (centres undefined) | n
CCc1ncc(-c2c(-c3ccccc3)ncn2CCCOc2cccnc2)cn1 | n
CC(C)(C)SCC(=O)NN=C(c1ccccc1)c1ccccc1 | n
Cc1ccc(-c2ccc3nnc(CNC(=O)c4ccc(F)c(F)c4)n3n2)cc1 | 28µM
Cc1ccccc1OCc1nc(-c2ccccc2OCC(=O)N2CCC(C)CC2)no1 | n
O=C(c1ccc2c(=O)n(-c3cccc(Cl)c3)cnc2c1)N1CCSCC1 | n
Cc1cc2oc(C(=O)Nc3ccc(F)cc3)cc(=O)c2cc1C | n
C=CCCC(CN1CCOCC1)Oc1ccc(Cn2ccnc2)cn1 (centres undefined) | n
SMILES | KDM5B inh
c1cnn(-c2ccc(-c3n[nH]c(C4CCOCC4)n3)cc2)c1 | n
Cc1nc(SCC(=O)Nc2oncc2-c2ccccc2)[nH]c(=O)c1C | n
Clc1cc(Cl)c(N/N=C/c2ccccc2I)c(Cl)c1 | n
CCCC(=O)N1CCN(c2ccc(NC(=O)C3(c4ccccc4)CCCC3)cc2)CC1 | n
CC(C)c1ccc(NC(=O)N2CC[C@@H](CC(=O)O)[C@@H](CC3=NCCc4ccccc43)C2)cc1 | n
Cc1cc(N2CCC(c3nccn3Cc3ccccn3)CC2)nc2ccccc12 | 32µM
COC(=O)c1ccc(COC(=O)c2cc(C(C)=O)c[nH]2)cc1 | n
O=Cc1ccc(-c2ccc(O)cc2)cc1 | 14µM
N#Cc1ccc(CN2CCCC3(COc4ccccc4C(=O)N3)C2)cc1 (centres undefined) | 35.5µM
O=C(CN1CCN(Cc2ccccc2)CC1)Nc1ccc(Cl)cc1 | n
COC(=O)NC(C)c1nc(-c2cccnn2)no1 (centres undefined) | n
CCn1ccnc1C1CCN(c2nc3ccccc3s2)CC1 | n
COc1cc(-c2ccnc3nc(CCc4ccccc4)nn23)cc(OC)c1OC | 14µM
CCCNC(=O)COc1nc2ccccc2nc1N1CCOCC1 | n
COCCN1CCCC(c2[nH]ccc2C(=O)N2CCN(c3ccccc3)CC2)C1 (centres undefined) | n
COc1cccc(NC(=O)c2ccc(-c3nc(COc4ccc(C)cc4)c(C)o3)cc2)c1 | n
COc1ccc2[nH]c(=O)c(CN3CCOC(CN)C3)cc2c1 (centres undefined) | 25µM
COc1ccc(-c2noc(-c3nc(-c4cccnc4)no3)n2)cc1OC | n
O=C(CSCc1nc2ccccc2s1)NC1CCCCC1 | n
Cc1ccc(CN2CCCCCNC(=O)CC2c2ccccc2)o1 (centres undefined) | 28µM
CC(=O)N1CCN(C(=O)c2cc(-c3ccc(F)cc3)nc3ccccc23)CC1 | n
Cc1cnc(C(=O)NCC(=O)N2CCCCCNC(=O)CC2c2ccccc2)cn1 (centres undefined) | n
Cc1c(-c2ccccc2)oc2c(C(=O)NC(C)C3CC3)cccc2c1=O (centres undefined) | n
CCOC(=O)c1nn(-c2ccc(Cl)cc2)c(C)cc1=O | n
Cc1oc(-c2ccc3ccccc3c2)nc1CN1CCNC(=O)C1 | 28.2µM
CCc1ccc2oc(C(=O)Nc3ccc(C)cc3)cc(=O)c2c1 | n
COc1ccc(CCc2nc3nccc(-c4ccncc4)n3n2)cc1OC | n
O=C(Cc1c[nH]c2ncc(-c3ccccc3F)cc12)NCc1cccnc1 | 28.2µM
Cc1ccc(-c2cc(N3CCCN(C(=O)c4cccnc4)CC3)n[nH]2)cc1C | n
O=C(Nc1ccccc1)C(=O)N1CCN(C(=O)c2cc3ccccc3[nH]2)CC1 | n
